# From publication PMC5540273 (PLoS ONE, 2017)
# Experiments:
# Conditions in all cases: concentration: 1 μM,replicates: in singlicate; n = 1
# [1] = system: RIOK1
# [2] = system: RIOK2
# [3] = system: RIOK3
# [4] = system: RIPK1
# [5] = system: RIPK2
# [6] = system: RIPK4
# [7] = system: RIPK5
# [8] = system: ROCK1
# [9] = system: ROCK2
# [10] = system: ROS1
# [11] = system: RPS6KA4(Kin.Dom.1-N-terminal)
# [12] = system: RPS6KA4(Kin.Dom.2-C-terminal)
# [13] = system: RPS6KA5(Kin.Dom.1-N-terminal)
# [14] = system: RPS6KA5(Kin.Dom.2-C-terminal)
# [15] = system: T1, RSK1(Kin.Dom.1-N-terminal)
# T1 construct: gene RPS6KA1
# [16] = system: T2, RSK1(Kin.Dom.2-C-terminal)
# T2 construct: gene RPS6KA1
# [17] = system: T3, RSK2(Kin.Dom.1-N-terminal)
# T3 construct: gene RPS6KA3
# [18] = system: T4, RSK2(Kin.Dom.2-C-terminal)
# T4 construct: gene RPS6KA3
# [19] = system: T5, RSK3(Kin.Dom.1-N-terminal)
# T5 construct: gene RPS6KA2
# [20] = system: T6, RSK3(Kin.Dom.2-C-terminal)
# T6 construct: gene RPS6KA2
# 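Also: KINOMEscan kinase panel screen.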
Structure (SMILES),%Inh [1] [%],%Inh [2] [%],%Inh [3] [%],%Inh [4] [%],%Inh [5] [%],%Inh [6] [%],%Inh [7] [%],%Inh [8] [%],%Inh [9] [%],%Inh [10] [%],%Inh [11] [%],%Inh [12] [%],%Inh [13] [%],%Inh [14] [%],%Inh [15] [%],%Inh [16] [%],%Inh [17] [%],%Inh [18] [%],%Inh [19] [%],%Inh [20] [%]
NC(=O)Nc1sc(-c2ccc(F)cc2)cc1C(N)=O [GW789449],99.4,37,98.5,0,0,79,69,14,0,0,46,7,0,0,54,33,68,45,21,7
COc1cc2ncn(-c3cc(OCC4CCCCC4)c(C(N)=O)s3)c2cc1OC [GSK204559],90,5,67,2,0,0,0,0,0,9,7,0,28,0,8,0,7,30,22,8
CN1CCN(CCCNc2nccc(-c3c(-c4ccc(F)cc4)nn4cc(C(N)=O)ccc34)n2)CC1 [GW622475],46,27,36,10,85,28,0,0,20,4,13,0,19,14,28,63,0,100,12,14
Cc1ccc2c(-c3ccnc(Nc4ccc(C(F)(F)F)cc4)n3)cnn2n1 [GW819776],17,84,22,29,17,10,27,54,0,41,28,0,0,0,19,8,53,0,0,7
Cc1nnc(-c2ccc3occ(-c4ccc(S(C)=O)cc4)c3n2)o1 (centres unmarked),0,0,7,0,0,0,0,0,0,0,0,0,9,0,0,14,0,0,0,3
Cn1ccc2ncnc(Oc3ccc(NC(=O)Nc4cccc(C(F)(F)F)c4)c(F)c3)c21,0,0,23,23,52,0,0,0,0,53,37,0,0,19,0,0,6,13,0,22
Cn1ccc2ncnc(Oc3ccc(NC(=O)Nc4cncc(C(F)(F)F)c4)c(Cl)c3)c21,0,29,19,0,9,0,0,0,0,0,0,0,83,6,0,0,0,0,9,0
NC(=O)c1ccc(-c2cc3ncnc(SCC(=O)O)c3s2)cc1,0,0,19,0,18,3,0,0,0,0,0,24,7,0,0,0,1,0,2,7
CN1CCN(CCNc2nc3cc(Oc4ccc(NC(=O)Nc5cc(C(F)(F)F)ccc5F)cc4)ccc3[nH]2)CC1.Cl.Cl [GW768504],0,0,8,2,1,0,3,48,0,16,5,0,0,1,7,28,0,0,0,8
Cc1cccc(-c2nc(Nc3ccncc3)c3sccc3n2)n1 [GW869641],35,42,28,0,62,42,25,27,38,21,30,7,19,0,2,8,41,50,7,21
